From ChEMBL document CHEMBL3433997, “St. Jude Leishmania screening dataset” (2016)

Tests used:
Format in all cases: functional
[1] = target: Solute carrier family 2, facilitated glucose transporter member 1 (Homo sapiens) (UniProt P11166); assay: ST_JUDE_LEISH: Cytotoxicity at 2uM final concentration against transgenic Leishmania Mexicana promastigotes LmGLUT1 that are glucose transport deficient and complemented with the human glucose transporter GLUT1. Activity is measured by DNA content using SYBR green in vitro
Solute carrier family 2, facilitated glucose transporter member 1 (Homo sapiens), sequence (P11166 whole entry): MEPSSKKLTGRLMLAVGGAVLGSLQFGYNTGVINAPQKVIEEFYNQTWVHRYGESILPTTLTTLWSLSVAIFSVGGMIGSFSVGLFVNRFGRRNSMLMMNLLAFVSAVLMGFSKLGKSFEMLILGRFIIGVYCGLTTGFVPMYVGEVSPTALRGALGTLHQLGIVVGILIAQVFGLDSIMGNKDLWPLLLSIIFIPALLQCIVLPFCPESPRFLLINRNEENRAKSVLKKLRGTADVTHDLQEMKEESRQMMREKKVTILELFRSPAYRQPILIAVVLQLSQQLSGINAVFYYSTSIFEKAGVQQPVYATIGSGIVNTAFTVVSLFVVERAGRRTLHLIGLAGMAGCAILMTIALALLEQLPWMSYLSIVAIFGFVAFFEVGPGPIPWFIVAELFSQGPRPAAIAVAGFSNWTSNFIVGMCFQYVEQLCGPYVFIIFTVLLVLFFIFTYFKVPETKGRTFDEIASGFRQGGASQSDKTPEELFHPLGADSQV

[2] = target: Hexose transporter 1 (Plasmodium falciparum) (UniProt O97467); assay: ST_JUDE_LEISH: Cytotoxicity at 2uM final concentration against transgenic Leishmania Mexicana promastigotes LmPfHT that are glucose transport deficient and complemented with the Plasmodium falciparum hexose transporter. Activity is measured by DNA content using SYBR green in vitro
[3] = target: Glucose transporter (Leishmania mexicana) (UniProt O61059); assay: ST_JUDE_LEISH: Cytotoxicity at 2uM final concentration against transgenic Leishmania Mexicana promastigotes LmGT2 that are glucose transport deficient and complemented with the L. Mexicana glucose transporter 2. Activity is measured by DNA content using SYBR green in vitro

Row | Compound | inhibition [1] | inhibition [2] | inhibition [3]
1 | Cc1cc(N(C)C)nc(Nc2ccc(NC(=O)c3ccccc3F)cc2)n1 | 1.36% | 12.2% | 2.04%
2 | Oc1cc(Nc2ccnc3cc(-c4cccc(CN5CCCCC5)c4)ccc23)c(F)cc1Cl | 3.41% | 2.51% | 2.54%
3 | COc1cccc(CCc2ccc(O)c3c2C[C@H]2C[C@H]4[C@H](N(C)C)C(O)=C(C(N)=O)C(=O)[C@@]4(O)C(O)=C2C3=O)c1 | 4.53% | 4.13% | 1.64%
4 | OC1CCN(c2cc(-c3ccccn3)nc(-c3ccccn3)n2)CC1 | -1.43% | 2.02% | -4.46%
5 | CCOc1ccc(C(C)NC(=O)Nc2ccccc2)cc1OCC (configuration not stated) | 4.28% | 2.66% | 2.96%
6 | COc1ccc(S(=O)(=O)NCCCC2CCN(CCCCCNC(=O)C=Cc3ccc(Cl)c(Cl)c3)CC2)cc1 | 0.69% | 0.8% | 3.65%
7 | COc1cc(NC(=O)Nc2ccc(Br)cc2C(=O)Nc2ccc(Br)cc2)cc(OC)c1OC | 5.51% | 4.2% | 5.3%
8 | O=C(CSc1cccc[n+]1[O-])c1ccc(Cc2ncc(C(F)(F)F)cc2Cl)s1 | 9.45% | 9.48% | 10.7%
9 | Nc1cc(-c2ccc3c(N)nccc3c2)ccc1Cl | 4.64% | 2.75% | 1.32%
10 | Cc1[nH]c(C)c(-c2cc3ccccc3o2)c(=O)c1Cl | 0.9% | 1.79% | 0.5%
11 | CC(C)(C)c1ccc(NC(=O)c2cccc(CN3CCCN(Cc4cccc(Cl)c4)CC3)c2)cc1 | 5.32% | 4.37% | 2.14%
12 | CN1CCCC(CN2CCN(Cc3ccc(-c4ccc(-c5nc6cc(F)ccc6[nH]5)cc4)cc3)CC2)C1 (configuration not stated) | 2.18% | 4.45% | 2.38%
13 | COc1cc2nc(-c3ccccc3)nc(N3CCN(C(=O)c4ccco4)CC3)c2cc1OC | 13.7% | 8.22% | 7.06%
14 | O=C(Nc1cccc(-c2ccc(CN3CCC(O)CC3)cc2)c1)c1cccc(Cl)c1 | 3.01% | 3.03% | 2.17%
15 | O=c1ccc(CNc2nc(NCCc3ccccc3)nc3ccc(Cl)cc23)c[nH]1 | 3.36% | 3.7% | 0.86%
16 | CCC(CC)n1c(COC)cc2c3c(N)nc(N)nc3ccc21 | 33.6% | 51.1% | 37.3%
17 | CCCC(C)Nc1nc(C)cc(NCCC(=O)Nc2ccc(OC)cc2)n1 (configuration not stated) | 1.95% | 0.08% | -0.58%
18 | O=C(CNC(=O)c1ccc(O)cc1)Nc1ccc(-c2cccc(-c3nc4cc(C(F)(F)F)ccc4[nH]3)c2)cc1 | 8.61% | 8.61% | 8.38%
19 | Cc1ccnc(NC(c2cccc(Cl)c2Cl)c2ccc3cccnc3c2O)c1 (configuration not stated) | 2.69% | 5.15% | -0.63%
20 | CC1CCc2c(C(=O)Nc3c(F)cc(F)cc3Br)csc2C1 (configuration not stated) | -0.18% | 0.02% | -0.61%
21 | COc1ccc(OC)c2c1CCN(C)C2Cc1cccc2ccccc12 (configuration not stated) | 3.52% | 3.87% | 1.61%
22 | OCC1CCN(Cc2cccc(-c3ccc(-c4nc5cc(C(F)(F)F)ccc5[nH]4)cc3)c2)CC1 | 1.05% | 0.48% | 1.4%
23 | COc1cc(Cc2cnc(N)nc2N)cc(OCCCS(=O)(=O)O)c1OC | 4.25% | 2.33% | 3.36%
24 | Cc1ccc2c(OCCN3CCC(Cc4ccc5c(c4)NC(=O)CO5)CC3)cc(F)cc2n1 | 3.49% | 2.13% | 0.63%
25 | O=C(c1cccc(Br)c1)N1CCN(c2ccc([N+](=O)[O-])c(NC3CC3)c2)CC1 | 4.9% | 4.63% | 1.63%

Row | Compound | inhibition [1] | inhibition [2] | inhibition [3]
26 | CC(C)c1ccc2oc(-c3ccc(NC(=O)c4ccc([N+](=O)[O-])o4)cc3)nc2c1 | 10.9% | 10.2% | 4.26%
27 | Cn1cncc1C(=O)Nc1ccc(-c2cccc(-c3nc4cc(F)ccc4[nH]3)c2)cc1 | 3.54% | 3.21% | 4.7%
28 | CC(C)(C)[C@@H](Nc1ccc(C#N)c2ccccc12)C(=O)NC1(Cc2ccc(O)c(Br)c2)CCCC1 | 2.05% | 3.09% | -0.09%
29 | O=C([C@H]1CCCCN1c1ccc([N+](=O)[O-])c2ccccc12)N1CCN(c2ncccn2)CC1 | 2.02% | 3.05% | 2.64%
30 | COc1ccccc1/C=C/C(=O)N(C)C1CCN(CCCCCNC(=O)/C=C/c2ccc(Cl)c(Cl)c2)CC1 | 4.19% | 2.77% | 5.48%
31 | N#Cc1ccc2[nH]c(-c3cc(-c4cccc(F)c4)cnc3N)nc2c1 | 6.56% | 7.71% | 3.77%
32 | CCOc1ccc(-c2nonc2NC(=O)c2cccs2)cc1OCC | -0.24% | 1.17% | -0.56%
33 | O=C(c1ccc([N+](=O)[O-])o1)N1CCC(Cc2ccc(C(F)(F)F)cc2)CC1 | 9.05% | 22.5% | 0.45%
34 | Cc1cccc(Nc2nc(N)c3ccccc3n2)c1 | 20.9% | 16.5% | 5.71%
35 | COc1ccc(C(=O)Nc2ccc(-c3nc4cc(C)ccc4[nH]3)cc2)cc1OC | 3.99% | 2.08% | 3.84%
36 | CC1CCCCN1CCCNC(=O)c1cccc(-c2cc3cc(Cl)c(Cl)cc3[nH]2)c1 (configuration not stated) | 3.16% | 3.02% | 4.99%
37 | Cc1cc(NC(=O)Nc2ccc3ccn(C)c3c2)c2ccccc2n1 | 13% | 10.7% | 8.87%
38 | CCN1CCN(CC(O)CNC(=O)Nc2ccc(Cl)cc2)CC1 (configuration not stated) | 8.67% | 8.82% | 6.63%
39 | CCc1cn(C)c2c(N3CCCC3=O)cc(C(=O)N[C@@H](Cc3ccccc3)[C@H](O)CNC(C)(C)c3cccc(C(F)(F)F)c3)cc12 | 4.78% | 3.46% | -1.12%
40 | O=C(CC(=O)C(F)(F)F)c1ccccc1[N+](=O)[O-] | 0.17% | 3.36% | -1.14%
41 | CN1CCC(Oc2cc(CN3CC[C@H](NC(=O)c4ccc(Cl)c(Cl)c4)C3)ccc2I)C1 (some centres not stated) | -0.57% | 0.84% | 2.33%
42 | Cc1cccc2nc(-c3ccc(-c4ccc(CN5CCN(c6cnccn6)CC5)cc4)s3)[nH]c12 | 11.9% | 9.41% | 9.78%
43 | COc1cc(NC(=O)c2cc3c(C)nn(-c4cccc(C(F)(F)F)c4)c3s2)cc(OC)c1OC | 0.22% | 1.29% | 2.46%
44 | CCOc1c(Br)cc(Cl)cc1CNCCCNc1nc2ccccc2[nH]1 | 1.77% | 1.74% | 3%
45 | O=C(NCCN1CCC(c2ccncc2)CC1)c1cccc(Nc2nccc(Nc3ccc(Oc4ccccc4)cc3)n2)c1 | -0.12% | -0.29% | -0.06%
46 | CCOc1ccccc1CNc1nccc(NCCc2cn(C)c3ccccc23)n1 | 7.77% | 3.5% | 2.49%
47 | Cc1cccc2nc(-c3ccc(-c4ccc(NC(=O)C(C)CN(C)C)cc4)s3)[nH]c12 (configuration not stated) | 4.89% | 6.11% | 3.65%
48 | CC(C)c1ccc(C2CCN(CCCCNC(=O)c3ccc(NC(=O)c4ccc(C(F)(F)F)cc4)cc3)CC2)c(O)c1 | 4.75% | 3.96% | 1.92%
49 | CNC(=O)c1cnc(Nc2ccc3[nH]c(=O)[nH]c3c2)nc1Nc1cccc(OC(C)C)c1 | -0.17% | -0.76% | -0.26%
50 | CCN(CCNC(=O)Cn1c(C)cc2cc([N+](=O)[O-])ccc21)c1cccc(C)c1 | 6.46% | 6.77% | 6.91%

Row | Compound | inhibition [1] | inhibition [2] | inhibition [3]
51 | CCCOc1ccc(C(F)(F)F)cc1NC(=O)c1nc2nc(C)cc(C)n2n1 | 6.01% | 5.05% | 1.31%
52 | O=C(NCCCCCN1CCC(c2c[nH]c3ccccc23)CC1)Nc1ccc(I)c(Cl)c1 | 7.04% | 4.76% | 5.92%
53 | CC(=O)Nc1ccc2[nH]cc(C3CCN(CCC4CCN(C(=O)/C=C/c5ccc(Cl)c(Cl)c5)CC4)CC3)c2n1 | 0.57% | 0.67% | -1.33%
54 | Nn1c(=O)oc2ccc(Cl)cc2c1=O | 4.15% | 10.4% | 10%
55 | Cc1noc(-c2ccc(O)cc2O)c1-c1ccc2c(c1)OCCCO2 | 0.11% | 0.09% | 0.22%
56 | C/C=C/C=C/C1=NCCc2cc(OCCC)ccc21 | 71.8% | 74.1% | 17.7%
57 | CCCCC(N)COc1cccc2c(-c3ccncc3)c(-c3cccc(NC(=O)Nc4ccccc4)c3)nn12 (configuration not stated) | 3.39% | 2.13% | 2.8%
58 | CCCCCCn1c(Sc2ccc(C#N)c([N+](=O)[O-])c2)nnc1-c1ccc(OC)cc1 | 5.67% | 5.13% | -3.74%
59 | O=C(NCCCCN1CCN(c2cccc3c2OCCO3)CC1)c1ccc(NC(=O)c2cc(Cl)cc(Cl)c2)cc1 | 2.62% | 2.75% | 3.56%
60 | O=C(Nc1ccc(OC2CCN(Cc3ccc(F)cc3)C2)c(Cl)c1)c1ccoc1 (configuration not stated) | 0.67% | 1.54% | 0.61%
61 | Fc1ccc2[nH]c(-c3ccc(-c4ccc(CNCCN5CCNCC5)cc4)s3)nc2c1 | 0% | 1.98% | -0.23%
62 | O=C(NCCCCN1CCC(c2ccc3c(c2O)CCCC3)CC1)c1ccc(-c2ccc(Cl)cc2)cc1 | 1.35% | 1.06% | 2.37%
63 | Cc1cc2nc(-c3ccc(C(=O)NCCCc4ccccc4)cc3)[nH]c2cc1C | 9.41% | 9.39% | 10.1%
64 | Cc1nc2ccc(-c3ccc(OC(F)(F)F)cc3)cc2c(O)c1C#N | -2.1% | 0.11% | -1.44%
65 | O=C(Nc1ccccc1)c1ccc(-c2cc3ccncc3cc2OC2CCNCC2)s1 | -3.12% | 3.86% | -3.49%
66 | Cc1cccnc1CNc1nccc2c(C)c(C)[nH]c12 | 2.2% | 2.33% | -0.37%
67 | CN1CCC(C(=O)Nc2cccc(-c3ccc(-c4nc5cc(C(F)(F)F)ccc5[nH]4)cc3)c2)CC1 | 4.82% | 2.75% | 3.82%
68 | CCCCCCN1CCCN(Cc2ccc(C(=O)Nc3ccc(C)c(F)c3)cc2)CC1 | 11.8% | 7.68% | 13.7%
69 | NCCCNc1ccnc2cc(Cl)ccc12 | -0.29% | 1.55% | 10.7%
70 | CN(C)c1ccc(-c2csc(C(=O)NC3CCN(CCC(C)(C)C)C3)c2)cc1 (configuration not stated) | 3.05% | 4.39% | 2.37%
71 | O=[N+]([O-])c1cccc(C(Nc2ccccn2)c2ccc3cccnc3c2O)c1 (configuration not stated) | 4.63% | 5.86% | 4.17%
72 | NC1CCN(c2nc(NCCCc3ccc(O)cc3)nc(NCc3ccccc3-c3ccc(C(F)(F)F)cc3)n2)CC1 | 1.49% | 2.87% | 3.83%
73 | Nc1nc(N)c2c(ccc3c2ccn3Cc2ccccn2)n1 | 86.5% | 92% | 78%
74 | CC(C)c1sc(N2CCN(C)CC2)nc1C(=O)Nc1cccc2c1CCCC2 | 0.42% | 1.67% | 1.79%
